gsp ag – agonists of gsp mutant (McCune-Albright syndrome); AID 624287; Potency, µM (titrated, usually from 76.9 µM), for the others: at the highest dose activation (cAMP increase), hits mostly activators; gsp mutant cells, cAMP HTRF, 30 min; 0.13% of 340,000 active; active = well fitted activation curve with a large enough effect; inconclusive = small, poorly fitted or top-dose-only effect, or another doubt; inactive = no such curve, though single readings can be large or run the other way; cell line not stated here;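 also: phosphodiesterase inhibitor Ro 20-1724 added with compounds to block cAMP breakdown; nearly all actives have a fitted effect of over 60% in size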
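Cells in DMEM/10% FBS with G418 were pretreated with compounds in DMSO plus […] (300 uM stock) for 30 min at 37C. cAMP was measured by HTRF (cAMP-d2 plus anti-cAMP antibody-K) after 30 min at room temperature.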
ASM inhibitor – human S-ASM enzyme inhibition; placental ASM, HMU-PC fluorogenic substrate, 60 min; Potency, µM (titrated, usually from 57.5 µM), inactives show top-dose activity change, negative = inhibition, hits mostly inhibitors; AID 504937; 0.006% of 340,000 active; P17405; active = well fitted inhibition curve with a large enough effect; inconclusive = small, poorly fitted or top-dose-only effect; inactive = no such curve, though single readings can be large or run the other way
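Fluorescence read-out (Ex 386 nm, Em 447 nm) after stopping the reaction at pH 10. Enzyme: ASM from human placenta; substrate HMU-PC0, 9 uM final; 60 min, 37 °C. Compound preincubation 10 min, ambient temperature.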
MBNL1-CUG inh – blocks human MBNL1 binding to CUG repeat RNA | Q9NR56 | TR-FRET MBNL1-His/biotin-(CUG)12 binding, 665/545 ratio | Potency, µM (highest dose often 57.5 µM), for inactives: at the top dose activity change, negative = inhibition, most hits filed as inhibitors | 0.036% of 280,000 active | AID 2675; active = well fitted inhibition curve with a large enough effect in the signal ratio, with a control signal flat, not every such curve was filed as active; inconclusive = small, poorly fitted or top-dose-only effect, or effect the other way, or a change in a side signal; inactive = no such curve, though single readings can be large or run the other way; the % refers to the signal ratio; also: % is scaled to controls: 0 for no effect and ±100 for the full control effect
Target sequence (Q9NR56 whole entry, looked up): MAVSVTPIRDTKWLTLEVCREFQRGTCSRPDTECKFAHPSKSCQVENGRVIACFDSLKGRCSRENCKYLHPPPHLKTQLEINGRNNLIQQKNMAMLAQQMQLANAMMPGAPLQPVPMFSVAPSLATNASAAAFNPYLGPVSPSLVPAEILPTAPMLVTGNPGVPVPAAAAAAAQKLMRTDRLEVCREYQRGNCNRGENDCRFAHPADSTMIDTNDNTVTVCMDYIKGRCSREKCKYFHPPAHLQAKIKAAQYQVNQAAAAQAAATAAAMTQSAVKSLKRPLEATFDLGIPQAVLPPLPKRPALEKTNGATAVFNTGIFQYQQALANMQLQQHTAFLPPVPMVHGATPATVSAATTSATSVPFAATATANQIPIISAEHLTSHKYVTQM
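Ratiometric TR-FRET (665 over 545 nm, excitation 340 nm) tracks disruption of MBNL1-His/biotin-(CUG)12 complex after 60 min at room temperature, with compounds at 92 nM to 58 uM final.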
BCR signal inh – chronic active BCR signaling inhibition. ABC-DLBCL IkBa-CBG/CBR reporter, luminescence ratio, 4 h. Potency, µM (top dose mostly 46.1 µM), without a hit: top-dose activity change, negative = inhibition, hits mostly inhibitors. 0.05% of 340,000 active; active = well fitted inhibition curve with a large enough effect in the signal ratio, with a control signal flat, not every such curve was filed as active; inconclusive = small, poorly fitted or top-dose-only effect, or effect the other way, or a change in a side signal; the % refers to the signal ratio;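 also: plate controls were basal doxycycline-induced cells for no effect and cells given 10 µM MG132 for full effect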
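TMD8 ABC-DLBCL cells carrying doxycycline-inducible green luciferase fused to IkappaBalpha plus unfused red luciferase were exposed to compounds (up to 46 uM) for 4 hrs at 37C. Activity came from the overlap-corrected green/red luminescence ratio.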
gsp antagonist – antagonizes gsp, the McCune-Albright syndrome mutation. 0.4% of 340,000 active. AID 624288. Potency, µM (doses to about 76.9 µM), without a hit: top-dose activity change, negative = inhibition, usual class: inhibitors. gsp-mutant cells, cAMP HTRF, 30 min; calls by dose curve; cell line not stated here;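 also: intracellular cAMP measured with PDE inhibitor Ro 20-1724 present during compound exposure; % is scaled to controls: 0 for no effect and ±100 for the full control effect; nearly all actives have a fitted effect of over 65% in size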
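HTRF cAMP measurement after 30 min RT detection following 30 min, 37C compound treatment alongside […] (added as 300 uM solution) in G418-selected cells seeded at 2000/well and grown 16–24 h.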
Numbers without * were called inactive; i = inactive; ? = inconclusive; · = no result shown; [ ] = another dose, or the depositor's remark. This is a sample that favours compounds with a hit; in the whole collection about 0.62% have one here. Potency is read from the fitted curve at half-maximal effect.

SMILES	gsp ag	ASM inhibitor	MBNL1-CUG inh	BCR signal inh	gsp antagonist
C=CCn1nc(C(=O)N2CCOCC2)cc1-c1sc(NC(=O)c2ccccc2)nc1C	22µM*	·	·	·	·
COC(=O)c1cc(NC(=O)Nc2cccc(Cl)c2)ccc1Cl	-4%	-24%	10%	?	25µM*
CCC(C)c1ccc(NC(=O)Nc2cccnc2)cc1 (stereo not given)	0%	-4%	-2%	?	9%
COc1cc(OC)cc(C(=O)Nc2ccc(N3CCN(C(=O)c4cccs4)CC3)cc2)c1	-3%[15.4 µM]	·	-6%	?	18%
CN(C)CCC=C1c2ccccc2CCc2ccccc21	·	3%	13%	?	20µM*
O=C1C(=O)c2cccc3cccc1c23	1%	-1%	29%[11.5 µM]	?	15%
O=C(CNC(=O)c1cccc(Cl)c1)Nc1ccc(Br)cc1C(=O)c1ccccc1	10%	-10%	·	?	40µM*
C=C(C)C(Cc1c(OC)ccc(C(=O)/C=C/c2ccc(O)cc2)c1O)OO (stereo not given)	·	?	·	?	25µM*
O=C(c1cc(-c2ccc(Cl)cc2)n(-c2ccc(Cl)cc2Cl)n1)N1CCOCC1	-10%	28µM*	-4%	4%	4%
CC(=O)Nc1ccccc1C(=O)OCc1cccc(F)c1	9%[15.4 µM]	2%	2%	?	11%
COc1ccc(OC)c(C2=NS(=O)(=O)N(C)C(C(=O)Nc3ccc(F)cc3F)=C2)c1	31%	-8%	?	?	?
CN1CCC(N(C)c2ncnc3ccc(Br)cc23)CC1	32µM*	1%	-1%	?	0%
CC(=O)C1=C(O)C2(C)c3c(O)c(C)c(O)c(C(C)=O)c3OC2CC1=O (stereo not given)	-50%	·	·	·	·
O=C(C(=O)N1CCOCC1)c1cn(Cc2c(F)cccc2Cl)c2ccccc12	-7%[15.4 µM]	0%	8%	?	9%
O=C1C(=O)c2ccccc2-c2ccccc21	·	-3%	?	?	18µM*
CC(=O)Nc1ccccc1C(=O)OCC(=O)c1ccc2ccccc2c1	-6%	-13%	?	1%	25µM*
CCOC(=O)Cn1c(=O)oc2cc(S(=O)(=O)N3CCN(C(=O)c4ccco4)CC3)ccc21	-49%	2%	-17%	?	6%
CC(=O)Nc1ccccc1C(=O)OCc1ccc(C(=O)c2ccccc2)cc1	-7%	-7%	-14%	1%	1.8µM*
C#C[C@]1(O)CC[C@H]2[C@@H]3CCC4=Cc5nc6nc7ccccc7n6cc5C[C@]4(C)[C@H]3CC[C@@]21C	·	112%	·	?	32µM*
Cc1ccc2c(C)c3ccc4ccccc4c3c[n+]2c1	?	i	·	·	50µM*
O=C1Nc2ccccc2C1Cc1nc2ccccc2c(=O)n1-c1ccccc1 (stereo not given)	22%	-1%	?	?	-5%
Nc1ccccc1C(=O)OCC(=O)c1ccc2c(c1)OCCO2	0%	6%	1%	?	?
CCOc1ccc(S(=O)(=O)Nc2cccc(C(=O)N3CCN(c4ccccn4)CC3)c2)cc1	-30%	·	·	·	·
C[C@H](CO)N1C[C@H](C)[C@@H](CN(C)Cc2ccc(-c3ccccc3)cc2)Oc2c(NC(=O)c3ccncc3)cccc2C1=O	·	-3%	·	4%	32µM*
CN1CCN(c2ncnc3ccc(Br)cc23)CC1	?	0%	-1%	-1%	21%
CN1C(=O)C(Cc2nc3ccccc3c(=O)n2-c2ccccc2)c2ccccc21 (stereo not given)	-4%	0%	-6%	?	35µM*
Cc1cc2c(cc(C(=O)N3CCC(C(=O)NC4CCCC4)CC3)n2Cc2c(F)cccc2Cl)o1	-46%	-3%	-5%	-1%	35µM*
COc1ccccc1N1CCN(C(=O)CCC(=O)Nc2nnc(CC(C)C)s2)CC1	21%	2%	0%	1%	-6%
COc1ccc(NC(=O)CCOc2cc(C)ccc2C)cc1S(=O)(=O)N1CCCCC1	2%[15.4 µM]	-7%	·	-4%	?

Screens as filed in PubChem BioAssay.
